RAD52 inh: RAD52 (human) annealing inhibition. P43351. recombinant RAD52 DNA annealing, FRET fluorescence. inhibition, % at 18.7 µM. 360,000 tested, 0.46% active. AID 651710;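 active = every replicate showing at least 50% inhibition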
MLL AF4-AF9 inh: inhibitors of human MLL-AF4/AF9 interaction. AlphaScreen, biotin-AF4 peptide binding to FLAG-AF9. inhibition, % at 10 µM. 350,000 tested, 0.47% active;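 active = every replicate reaching a set inhibition limit, whatever the replicate mean, cut at about 25% in these data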;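 also: 0% = plate neutral control median and 100% = total signal loss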
Target sequence (P42568 whole entry, looked up): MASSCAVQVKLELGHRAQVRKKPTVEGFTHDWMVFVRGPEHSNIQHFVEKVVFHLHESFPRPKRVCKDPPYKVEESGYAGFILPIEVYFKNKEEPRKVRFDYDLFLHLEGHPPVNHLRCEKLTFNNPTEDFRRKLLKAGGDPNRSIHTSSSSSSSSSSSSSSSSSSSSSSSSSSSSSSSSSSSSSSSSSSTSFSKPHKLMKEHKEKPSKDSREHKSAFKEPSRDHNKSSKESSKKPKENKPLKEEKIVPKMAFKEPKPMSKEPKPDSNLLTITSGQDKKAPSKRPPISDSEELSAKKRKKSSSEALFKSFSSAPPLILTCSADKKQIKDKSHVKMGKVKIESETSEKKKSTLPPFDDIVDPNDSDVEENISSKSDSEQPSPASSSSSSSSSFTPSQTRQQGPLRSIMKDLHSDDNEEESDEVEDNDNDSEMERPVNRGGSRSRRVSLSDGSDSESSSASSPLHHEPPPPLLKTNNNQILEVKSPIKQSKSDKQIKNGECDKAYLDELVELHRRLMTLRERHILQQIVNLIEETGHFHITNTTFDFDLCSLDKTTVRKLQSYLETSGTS
DENV2 CPE rescue: inhibitors of DENV2 cytopathic effect; 350,000 tested, 1.7% active; DENV2-infected cells, cytopathic effect rescue, plate reader; AID 651640; CPE inhibition, % at 9.99 µM; in the data active = CPE inhibition above about 20%, passing the limit was not always enough; tested in BHK-21 cells;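 also: 0% = median of neutral control wells and 100% = median of positive control wells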
RAD54 inh: inhibitors of human RAD54 branch migration | Q92698 | RAD54 Holliday junction branch migration, FAM/BHQ fluorescence | inhibition, % at 10.4 µM | 360,000 tested, 0.14% active | AID 602329;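 active = mean normalized replicate activity at least 40 and at least half of replicates scoring 40 or more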;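 also: 0% = median of neutral control wells and 100% = median of positive control wells; inhibitors cause a drop in the FAM fluorescence signal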
INS-1E GSIS act: primary screen for activators of insulin secretion dependent on glucose, INS-1E cells, GLuc reporter luminescence. INS-1E GLuc reporter insulin secretion, 2-3 h. 370,000 tested, 0.61% active. AID 743287. activation, % at 16.6 µM;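 active = lowest replicate activation of at least 40%, so every replicate reaches that level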;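 also: 0% = median of neutral control wells and 100% = median of IBMX positive control wells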
dFosB activator: enhances mouse delta FosB homodimer DNA binding; AID 493131; 340,000 tested, 0.99% active; activation, % at 25 µM; P13346; purified delta FosB, TAMRA-CDK5 oligo fluorescence polarization; percent of positive-control signal above neutral wells;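 active = mean activation above about 17%, with every replicate also reaching it, limit read from the data, passing the limit was not always enough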
* = called active by the depositor; ! = a repeat was not active. Compounds with a hit are over-represented: about 3.1% of the library has one in this group of screens.

Results for CCOc1ccc(/C=C/C(=O)c2ccc(-c3ccccc3)cc2)cc1 ?
INS-1E GSIS act: 47*; dFosB activator: 0

How did CO[C@@H]1CN(C)C(=O)c2ccc(NC(C)=O)cc2OC[C@H](C)N(C(=O)CN2CCOCC2)C[C@@H]1C do in these assays?
INS-1E GSIS act: -4

How did CCCC#Cc1cnc2c(c1)C(=O)N([C@@H](C)CO)C[C@@H](C)[C@H](CN(C)C(=O)c1ccc3c(c1)OCO3)O2 do in these assays?
RAD52 inh: -9; MLL AF4-AF9 inh: 1; DENV2 CPE rescue: 83*; RAD54 inh: 5; INS-1E GSIS act: -1

Results for COc1cccc(CNC(=O)CCNC(=O)c2ccco2)c1 ?
RAD52 inh: 1; MLL AF4-AF9 inh: -15; DENV2 CPE rescue: -4; RAD54 inh: -2; INS-1E GSIS act: 5; dFosB activator: -4

How did C[C@H]1CN([C@@H](C)CO)C(=O)c2cccc(NS(C)(=O)=O)c2O[C@@H]1CN(C)Cc1ccc(C(=O)Nc2ccccc2N)cc1 do in these assays?
RAD52 inh: 11; MLL AF4-AF9 inh: 5; DENV2 CPE rescue: 75*; INS-1E GSIS act: 10

How did C[C@H](CO)N1C[C@H](C)[C@@H](CN(C)S(C)(=O)=O)Oc2ccc(NC(=O)Nc3ccccc3)cc2C1=O do in these assays?
RAD52 inh: 4; MLL AF4-AF9 inh: -2; DENV2 CPE rescue: 88*!; RAD54 inh: 2; INS-1E GSIS act: 7; dFosB activator: -6

Results for O=C(Cc1ccc(NC(=O)C2CCCN(C(=O)C3CC3)C2)cc1)Nc1cccc(C(=O)N2CCCC2)c1 (stereo unspecified) ?
RAD52 inh: 4; MLL AF4-AF9 inh: 0; DENV2 CPE rescue: 62*; RAD54 inh: 20; INS-1E GSIS act: -2; dFosB activator: -4

Results for CC(C)NC(=O)N(C)C[C@@H]1Oc2ncc(C#Cc3ccncc3)cc2C(=O)N([C@@H](C)CO)C[C@H]1C ?
RAD52 inh: 0; MLL AF4-AF9 inh: -4; DENV2 CPE rescue: 3; RAD54 inh: -4; INS-1E GSIS act: 3

How did CCOC(=O)C(NC(=O)NCc1ccc(F)cc1)(OCC)C(F)(F)F (stereo unspecified) do in these assays?
INS-1E GSIS act: 17; dFosB activator: -1

How did CCOC(=O)C1=NN(C(=O)Nc2cccc(C(F)(F)F)c2)C2C(=O)N(c3cccc(C(F)(F)F)c3)C(=O)C12 (stereo unspecified) do in these assays?
INS-1E GSIS act: 100*; dFosB activator: -3

Results for CCc1nc2ccc(C(=O)NCCN(C)C)cn2c1N(CC)CCOC ?
RAD52 inh: 0; MLL AF4-AF9 inh: 0; DENV2 CPE rescue: -6; RAD54 inh: -7; INS-1E GSIS act: 6

Results for CCCNC(=O)N1CC2(CCN(C(=O)COC)CC2)c2c(n(C)c3cc(OC)ccc23)[C@@H]1CO ?
MLL AF4-AF9 inh: 1; DENV2 CPE rescue: 70*; INS-1E GSIS act: -7

What do the screens show for `CCC(C)[C@H](NS(=O)(=O)c1ccc(C)cc1)C(=O)N1CCC(C(=O)N2CCC(C(=O)OC)CC2)CC1` (stereo partly specified)?
RAD52 inh: -4; MLL AF4-AF9 inh: 0; DENV2 CPE rescue: 82*; RAD54 inh: -13; INS-1E GSIS act: -9; dFosB activator: -16

How did CC(C)C(=O)Nc1ccc2c(c1)C(=O)N(C)[C@@H]1CC[C@@H](CC(=O)NCc3cccc(F)c3)O[C@@H]1CO2 do in these assays?
DENV2 CPE rescue: 9; RAD54 inh: -4; INS-1E GSIS act: -1

How did O=C1CCN(Cc2ccc(Br)cc2)CCN1CCO do in these assays?
RAD52 inh: -9; MLL AF4-AF9 inh: -2; DENV2 CPE rescue: 29*; RAD54 inh: -4; INS-1E GSIS act: 8; dFosB activator: 5

What do the screens show for `COc1cc(C2C3=C(Nc4nc(N)[nH]c(=O)c42)c2ccccc2C3=O)ccc1O` (stereo unspecified)?
RAD52 inh: 22; MLL AF4-AF9 inh: 17; DENV2 CPE rescue: -1; RAD54 inh: 33; dFosB activator: 43*

How did C[C@H](CO)N1C[C@H](C)[C@H](CN(C)Cc2ccc(C(=O)O)cc2)Oc2ccc(NC(=O)Cc3ccccc3)cc2CC1=O do in these assays?
RAD52 inh: -5; MLL AF4-AF9 inh: -2; DENV2 CPE rescue: -2; RAD54 inh: -7; INS-1E GSIS act: 16

Results for N#Cc1ccc(-c2ccc([C@H]3[C@@H](CO)N4CCCCN(S(=O)(=O)c5ccccc5)C[C@@H]34)cc2)cc1 ?
RAD52 inh: -20; MLL AF4-AF9 inh: -3; DENV2 CPE rescue: 46*; RAD54 inh: -6; INS-1E GSIS act: -4

How did COC(=O)C1=C(C)N(Cc2ccc(Cl)cc2)C(=S)NC1c1ccc(Br)cc1 (stereo unspecified) do in these assays?
RAD52 inh: -3; DENV2 CPE rescue: 25*; INS-1E GSIS act: 12

Results for O=C(c1cccnc1)N1CC2(C1)[C@@H](c1ccccc1)[C@@H](CO)N2C(=O)CC1CC1 ?
RAD52 inh: -9; MLL AF4-AF9 inh: 3; DENV2 CPE rescue: 30*; INS-1E GSIS act: 3

How did CN(C)CCCN(C(=O)c1cccs1)c1nc(-c2ccccc2)cs1 do in these assays?
RAD54 inh: 6; dFosB activator: -8

What do the screens show for `Cc1ccc(-n2cc(CNCCc3ncc(C)[nH]3)c(-c3ccc(F)cc3)n2)cc1`?
RAD52 inh: -20; MLL AF4-AF9 inh: 28*; DENV2 CPE rescue: 1; INS-1E GSIS act: 7; dFosB activator: 0

How did C[C@H](CO)N1C[C@H](C)[C@@H](CN(C)C(=O)Nc2ccc(N3CCN(C)CC3)cc2)OCc2cnnn2CCCC1=O do in these assays?
RAD52 inh: 55*!; MLL AF4-AF9 inh: -2; DENV2 CPE rescue: inconclusive; RAD54 inh: -13; INS-1E GSIS act: -6

Results for COc1ccc(-c2cc(C(=O)NCC3CCCCC3)[nH]n2)c(C)c1 ?
RAD52 inh: 0; MLL AF4-AF9 inh: -3; DENV2 CPE rescue: 8; RAD54 inh: 0

Results for COc1ccc(CN(C)C[C@@H]2Oc3c(NC(=O)Nc4c(C)noc4C)cccc3C(=O)N([C@H](C)CO)C[C@@H]2C)cc1 ?
RAD52 inh: -1; MLL AF4-AF9 inh: -2; DENV2 CPE rescue: 3; RAD54 inh: -9; INS-1E GSIS act: 4

Bioassay records from PubChem.
